Legend:
Conditions in all cases: concentration: 1 μM,replicates: in singlicate; n = 1
ADCK4 = tested on: ADCK4
AKT1 = tested on: AKT1
AKT2 = tested on: AKT2
AKT3 = tested on: AKT3
ALK = tested on: ALK
AMPK-alpha1 = tested on: T1, AMPK-alpha1
T1 construct: gene PRKAA1

AMPK-alpha2 = tested on: T2, AMPK-alpha2
T2 construct: gene PRKAA2

ANKK1 = tested on: ANKK1
ARK5 = tested on: T3, ARK5
T3 construct: gene NUAK1

ASK1 = tested on: T4, ASK1
T4 construct: gene MAP3K5

ASK2 = tested on: T5, ASK2
T5 construct: gene MAP3K6

AURKA = tested on: AURKA
AURKB = tested on: AURKB
AURKC = tested on: AURKC
AXL = tested on: AXL
BIKE = tested on: T6, BIKE
T6 construct: gene BMP2K

BLK = tested on: BLK
BMPR1A = tested on: BMPR1A
BMPR1B = tested on: BMPR1B
BMPR2 = tested on: BMPR2
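Note: KINOMEscan kinase panel screen.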

Structure (SMILES)	%Inh (ADCK4) [%]	%Inh (AKT1) [%]	%Inh (AKT2) [%]	%Inh (AKT3) [%]	%Inh (ALK) [%]	%Inh (AMPK-alpha1) [%]	%Inh (AMPK-alpha2) [%]	%Inh (ANKK1) [%]	%Inh (ARK5) [%]	%Inh (ASK1) [%]	%Inh (ASK2) [%]	%Inh (AURKA) [%]	%Inh (AURKB) [%]	%Inh (AURKC) [%]	%Inh (AXL) [%]	%Inh (BIKE) [%]	%Inh (BLK) [%]	%Inh (BMPR1A) [%]	%Inh (BMPR1B) [%]	%Inh (BMPR2) [%]
Cn1ccc2ncnc(Oc3ccc(NC(=O)Nc4ccnc(C(F)(F)F)c4)c(Cl)c3)c21	4	7	0	0	0	0	0	0	2	0	0	18	34	0	12	0	0	0	6	0
O=C(Nc1cccc(C(F)(F)F)c1)c1cccc(Oc2ccc3nccn3n2)c1	0	0	17	1	0	8	84	0	0	5	21	5	9	6	31	15	6	0	12	21
CC(=O)Nc1ccc(-c2cc3ncnc(SCC(=O)O)c3s2)cc1	0	0	28	16	7	2	0	22	0	0	0	4	97.1	32	36	19	0	8	0	7
Cl.c1ccc(Oc2ccc(Nc3ccnc4cc(-c5ccc(CN6CCNCC6)o5)ccc34)cc2)nc1 [GW567142]	18	0	0	0	15	0	0	0	12	0	0	20	77	27	0	0	86	0	0	2
CCNCC(Cc1ccccc1)NC(=O)c1cc(Br)c(-c2ccnc3[nH]ccc23)s1.Cl.Cl (centres unmarked) [GSK1383280]	89	93.7	81	88	42	49	45	8	60	0	0	96.2	93.6	86	63	79	0	0	0	0
Cn1ccc2ncnc(Oc3ccc(NC(=O)Nc4cccc(C(F)(F)F)c4)c(Cl)c3)c21	6	0	0	0	0	15	0	0	3	5	0	0	51	29	75	0	6	15	0	0
COc1ccc(Nc2nccc(N3CCC(NC(=O)c4cccc(C#N)c4)C3)n2)cc1 (centres unmarked) [GSK1379730]	9	0	0	0	28	0	0	0	0	0	0	0	0	22	21	22	38	6	0	0
COC(=O)c1cccc(NC(=O)NC2CCN(c3ccnc(NCc4ccc(F)cc4)n3)CC2)c1 [GSK1379860]	18	0	0	0	30	0	0	0	10	0	4	0	0	13	9	13	24	0	0	9
CCN1CCN(CCCC(=O)Nc2n[nH]c3nc(-c4ccc(O)cc4)c(Br)cc23)CC1 [SB-731579]	16	0	0	0	0	0	0	0	5	0	49	0	5	0	57	9	0	0	15	12
C[C@@H]1CNc2c(sc3ccc4nc(-c5ccc(O)cc5)ccc4c23)C(=O)N1	10	0	0	0	16	30	0	0	0	91	0	42	24	0	87	0	0	27	0	7

Source: paper PMC5540273 (PLoS ONE, 2017)
